# PubChem BioAssay AID504734 (The Scripps Research Institute Molecular Screening Center, 2011)
# Screen size: about 340,000 compounds; about 730 (0.21%) were called active.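 How the source made its calls: active means inhibition above the mean over all tested compounds plus 3 SD (cut at about 21% in these data); inactive means the rest.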 Only a selection was taken, and actives are over-represented in it overall.
# Target: Toll-like receptor 9 (Homo sapiens) + Myeloid differentiation primary response protein MyD88 (Homo sapiens) (UniProt Q9NR96+Q99836)
# Sequence (Q99836 whole entry, looked up): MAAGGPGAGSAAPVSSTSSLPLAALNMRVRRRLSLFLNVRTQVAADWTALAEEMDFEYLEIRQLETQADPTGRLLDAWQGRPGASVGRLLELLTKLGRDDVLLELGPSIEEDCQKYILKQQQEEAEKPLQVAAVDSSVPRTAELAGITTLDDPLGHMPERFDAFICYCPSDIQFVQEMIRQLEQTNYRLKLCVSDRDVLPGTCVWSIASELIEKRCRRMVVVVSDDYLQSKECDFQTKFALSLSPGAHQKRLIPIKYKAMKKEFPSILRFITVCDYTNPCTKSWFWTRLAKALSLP
# Sequence (Q9NR96 whole entry, looked up): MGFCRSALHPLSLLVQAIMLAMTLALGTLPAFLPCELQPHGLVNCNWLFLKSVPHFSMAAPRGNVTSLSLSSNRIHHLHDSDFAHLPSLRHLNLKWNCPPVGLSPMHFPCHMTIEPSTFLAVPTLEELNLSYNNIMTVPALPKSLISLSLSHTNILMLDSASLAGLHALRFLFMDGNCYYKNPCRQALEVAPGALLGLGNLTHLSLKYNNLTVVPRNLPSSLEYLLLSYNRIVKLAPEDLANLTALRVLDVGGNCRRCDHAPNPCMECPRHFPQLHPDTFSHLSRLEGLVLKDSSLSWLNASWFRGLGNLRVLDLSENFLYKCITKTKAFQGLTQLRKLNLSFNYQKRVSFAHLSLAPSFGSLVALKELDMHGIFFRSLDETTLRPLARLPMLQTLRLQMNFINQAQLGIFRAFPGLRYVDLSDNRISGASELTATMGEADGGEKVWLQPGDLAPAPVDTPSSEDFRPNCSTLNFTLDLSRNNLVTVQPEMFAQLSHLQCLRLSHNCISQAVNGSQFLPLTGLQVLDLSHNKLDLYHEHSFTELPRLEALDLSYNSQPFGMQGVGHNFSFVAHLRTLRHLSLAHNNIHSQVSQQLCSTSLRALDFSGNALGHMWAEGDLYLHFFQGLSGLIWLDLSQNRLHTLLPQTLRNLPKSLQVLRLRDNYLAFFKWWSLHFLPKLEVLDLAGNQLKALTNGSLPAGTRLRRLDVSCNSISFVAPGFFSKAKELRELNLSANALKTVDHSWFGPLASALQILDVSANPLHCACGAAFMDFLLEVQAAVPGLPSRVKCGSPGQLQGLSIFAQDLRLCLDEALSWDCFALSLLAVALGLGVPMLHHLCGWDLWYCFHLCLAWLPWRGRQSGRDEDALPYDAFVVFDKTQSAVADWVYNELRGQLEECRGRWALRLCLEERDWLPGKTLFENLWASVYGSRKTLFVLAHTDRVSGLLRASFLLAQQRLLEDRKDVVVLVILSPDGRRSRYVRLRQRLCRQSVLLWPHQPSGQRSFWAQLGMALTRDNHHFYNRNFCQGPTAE
# Assay: inhibitors of TLR9-MyD88 association in cells, primary screen, cell-based, CHO, BLA complementation, fluorescence (AID 504734);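 further: 0% = DMSO only wells and 100% = clavulanate BLA inhibitor control wells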
# Conditions: CHO BLA complementation TLR9-MyD88, CCF4 FRET ratio; at 4.98 µM; active compounds read high
row,Structure (SMILES),inhibition
1,NC(=O)C1(Nc2ccccc2Cl)CCCC1,-10.1% (inactive)
2,Cc1ccc(CS(=O)(=O)c2ncc(Cl)c(C(=O)Nc3nnc(C)s3)n2)cc1,12.2% (inactive)
3,Cc1ccc(S(=O)(=O)N2C[C@@H](C)[C@]3(C2)[C@H](O)[C@H](OC(=O)NCc2ccccc2)C[C@H]2C(=O)N(c4ccccc4)C(=O)[C@H]23)cc1,-1.46% (inactive)
4,Nc1nnc(SCC(=O)Nc2ccc3nc(SCC(=O)Nc4ccccc4)sc3c2)s1,0.67% (inactive)
5,CCc1ccccc1NC(=O)CN1CCN(C(=O)c2cc(C3CC3)nn2-c2ccccc2)CC1,-43.9% (inactive)
6,Fc1ccc(N2N=C(c3cccs3)CC2c2ccco2)c(F)c1 (stereo not drawn),1.6% (inactive)
7,COc1ccc(-c2nc3cnccn3c2NC(C)(C)CC(C)(C)C)cc1O,-0.94% (inactive)
8,C#CCN(C[C@H]1[C@H](OC(=O)NC2CCCC2)[C@H](OC(=O)NC2CCCC2)C[C@H]2C(=O)N(c3ccccc3)C(=O)[C@@H]12)S(=O)(=O)c1ccc(C)cc1,-5.56% (inactive)
9,C[n+]1ccc(C(=O)NCc2ccccc2)cc1,-10.2% (inactive)
10,COc1ccc(/C=C/C(=O)OCC(=O)NC2CCCCCC2)cc1OC,-1.25% (inactive)
11,O=C(CNC(=O)c1ccc(-c2ccccc2)cc1)OCc1ccc(Cl)cc1,-3.72% (inactive)
12,C[N+](C)(C)CCNC(=O)c1cc[n+](Cc2ccccc2)c(/C=N/O)c1,22.8% (active)
13,COc1cc(C(=O)OCCCN2CCOCC2)cc(OC)c1OC,1.8% (inactive)
14,CC(=O)COc1ccc2c(-c3ccccc3)cc(=O)oc2c1,3.27% (inactive)
15,COc1ccc(-c2cc(-c3ccc(N)cc3)nc(N)c2C#N)cc1OC,-1.14% (inactive)
16,COc1ccc(CN2C[C@H]3CON(C)[C@H]3C[C@H]2c2ccc(-c3cccc(F)c3)cc2)cc1,4.13% (inactive)
17,CC(OC(=O)c1ccc(NC(=O)CC#N)cc1)C(=O)Nc1ccc(S(=O)(=O)N2CCCC2)cc1 (stereo not drawn),0.94% (inactive)
18,COc1cc(C=NC2CCCCC2)ccc1O,-10.8% (inactive)
19,O=C(COC(=O)c1cncc(Br)c1)Nc1ccc(S(=O)(=O)N2CCOCC2)cc1,-5.67% (inactive)
20,COc1ccc(-c2c(C#N)cnc(C)c2C)c(O)c1OC,-8.05% (inactive)
21,Cc1cc2cc3n(c2nn1)N=C(Cl)CC3,-2.59% (inactive)

row,Structure (SMILES),inhibition
1,CCN(CC)C(=O)C(C)N1c2cccc3cccc(c23)S1(=O)=O (stereo not drawn),4.23% (inactive)
2,C[C@H](CO)N1C[C@H](C)[C@H](CN(C)C(=O)c2ccncc2)OCc2ccccc2-c2c(n(C)c3ccccc23)C1=O,7.41% (inactive)
3,CCN(CC(=O)Nc1ccc(NC(C)=O)cc1)C(=O)C1CC(=O)N(c2ccc3c(c2)OCCO3)C1 (stereo not drawn),-3.12% (inactive)
4,Cc1cccc(COc2ccccc2/C=N/Nc2ccc([N+](=O)[O-])cc2)c1,21.7% (active)
5,CC(=O)N(C1=C(Cl)C(=O)c2ccccc2C1=O)c1ccc(C(=O)O)cc1,-8.51% (inactive)
6,CN(Cc1ccccc1)C(=O)CCC1CCN(C(=O)c2ccco2)CC1,0.05% (inactive)
7,O=C(Cc1ccc([N+](=O)[O-])cc1)NCCS(=O)(=O)N1CCN(c2ccccc2)CC1,12.1% (inactive)
8,CCOC(=O)C=Cc1ccc(C(=O)OCC)[nH]1,5.14% (inactive)
9,O=C(CNC(=O)OCc1ccccc1)Oc1cc2oc(=O)cc(-c3ccccc3)c2cc1Cl,27.3% (active)
10,COc1ccccc1N1N=C(c2cccs2)CC1c1ccccc1 (stereo not drawn),38.6% (active)
11,Nc1ccccc1-c1nc2ccncc2[nH]1,5.69% (inactive)
12,Cc1noc(C)c1NC(=O)N(C)C[C@@H]1Oc2cc(Br)ccc2S(=O)(=O)N([C@@H](C)CO)C[C@H]1C,6.19% (inactive)
13,CCOC(=O)N1CCN(Cc2nnc(-c3ccccc3Cl)o2)CC1,7.73% (inactive)
14,Cc1cc(Nc2ccc(C)c(C)c2)n2ncnc2n1,-6.42% (inactive)
15,CN=c1scc(-c2cc(OC)ccc2OC)n1/N=C/c1c(C)[nH]c2ccccc12,6.42% (inactive)
16,CCN1C(=O)[C@H]2[C@@H](c3ccc(C(F)(F)F)cc3)N[C@]3(CCCN(Cc4ccc(Br)cc4)C3=O)[C@H]2C1=O,5.46% (inactive)
17,O=C(O)C1CCCN1c1nc(Cl)ccc1[N+](=O)[O-] (stereo not drawn),-12.8% (inactive)
18,COc1ccc([C@H]2N[C@]3(CCCN(CC4CCCCC4)C3=O)[C@H]3C(=O)N(C)C(=O)[C@@H]23)cc1,1.4% (inactive)
19,O=C(Nc1ccc2ccccc2c1)Nc1ccc2snnc2c1,22.2% (active)
20,O=C(/C=C(O)/C=C/c1ccc(O)cc1)/C=C/c1ccc(O)cc1,42% (active)
21,CCOc1ccc(/C=C(/C#N)c2nnc(N3CCOCC3)n2-c2ccccc2)cc1OC,3.43% (inactive)

row,Structure (SMILES),inhibition
1,Cc1cccc(S(=O)(=O)N(C)C[C@@H]2OCc3cnnn3CCCC(=O)N([C@H](C)CO)C[C@@H]2C)c1,-11.3% (inactive)
2,COc1ccc(/C=C2\SC(=S)N(CCC(=O)N3CCOCC3)C2=O)cc1OC,-12.7% (inactive)
3,C[C@@H]1CN([C@@H](C)CO)C(=O)c2cc(Br)cnc2O[C@@H]1CN(C)C(=O)C1CCCCC1,4.79% (inactive)
4,CN1CCN(c2ccc(NC(=O)c3ccc4c(c3)[nH]c(=O)n4Cc3ccc(F)cc3)cc2)CC1,5.07% (inactive)
5,CCOC(=O)c1cc(-c2sc(NC(=O)c3ccccc3)nc2C)n(CCO)n1,2.6% (inactive)
6,CC1(C)OC(=O)C2=C(CC(c3ccccc3)OC2CCc2ccccc2)O1 (stereo not drawn),-19.4% (inactive)
7,COc1ccc(N)cc1NC(=O)CN1CCOCC1,3.79% (inactive)
8,CCC1NC(=O)c2cccnc2-n2c1nc1ccc(C)cc1c2=O (stereo not drawn),8.64% (inactive)
9,CCN(CC)C(=O)c1sc2nc(-c3ccccc3)ccc2c1N,1.41% (inactive)
10,Cc1nnc(SC(C)C(=O)c2c[nH]c3ccccc23)n1C1CC1 (stereo not drawn),-9.37% (inactive)
11,Cc1cc(C)nc(SCc2ccccc2C#N)n1,23.9% (active)
12,Cc1ccccc1OCCOc1ccc([N+](=O)[O-])cc1/C=N/n1cnnc1,-3.95% (inactive)
13,Cc1cccc(NC(=O)c2nc(S(=O)(=O)Cc3ccccc3)ncc2Cl)c1,48.7% (active)
14,COCCCn1c(C(=O)NC2CCCCC2)cc2c(=O)n3cccc(C)c3nc21,-12.6% (inactive)
15,COc1ccc(-c2ccc(Nc3ccc(S(=O)(=O)N4CCCC4)cc3)nn2)cc1OC,-1.95% (inactive)
16,Cc1cc([N+](=O)[O-])ccc1NCc1cccc([N+](=O)[O-])c1,-1.82% (inactive)
17,Nc1cccc(-c2cc(-c3ccccc3)nc(-c3cccc(N)c3)n2)c1,4.91% (inactive)
18,CCN(C(=O)Nc1cccc2ccccc12)c1ccccc1,-15.1% (inactive)
19,N#CCCN(C(=O)Nc1ccc(Cl)c(Cl)c1)C1CCCCC1,8.97% (inactive)
20,COc1ccc(-c2cc(C(F)(F)F)nc(S(C)(=O)=O)n2)cc1OC,27.6% (active)
21,O=C(Nc1ccc(F)cc1)c1ccc(S(=O)(=O)NCc2cccnc2)cc1,-9.53% (inactive)
